Test results published in the supplement of paper PMC10849652.
Of roughly 8,800 targets only a part is listed; those with a hit were picked by preference. About 0.5% of all pairs of compound and target were hits.

Legend:
Test in all cases: log2 fold change, soluble protein after heating vs DMSO (PISA); higher = thermal stabilisation; K562 lysate, 10 uM; active = over 0.2 and 3.5 SD of the protein, either way, in both replicates (recomputed)
[1] = compound: NCC(=O)Nc1ccc(-n2nc(C(F)(F)F)cc2-c2ccc3c(ccc4ccccc43)c2)cc1
Summary of the method: (§1)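 Log-two fold change in thermal stability relative to solvent controls is reported from duplicates. For each sample, crude K562 extract from dounce-homogenised pellets in PBS pH 7.4 with 1 mM MgCl2, at 1 mg/mL protein, was treated with 10 μM compound for 30 min. Aliquots heated for 3 min across 48°C-58°C were pooled, brought to 0.5% NP-40 at 4°C and cleared at 21,000xg for 90 min. The supernatant was quantified by TMTpro 16plex LC-MS/MS with channel sums equalised.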

vorinostat = compound: O=C(CCCCCCC(=O)Nc1ccccc1)NO [vorinostat]
Summary of the method: as §1

silmitasertib = compound: O=C(O)c1ccc2c(c1)nc(Nc1cccc(Cl)c1)c1ccncc12 [silmitasertib]
Summary of the method: as §1

[2] = compound: O=C1NC(=O)C(c2cnc3ccccn23)=C1c1cn2c3c(cc(F)cc13)CN(C(=O)N1CCCCC1)CC2
Summary of the method: as §1

entospletinib = compound: c1cn2cc(-c3ccc4cn[nH]c4c3)nc(Nc3ccc(N4CCOCC4)cc3)c2n1 [entospletinib]
Summary of the method: as §1

Measured: log2 fold change

SKA3 (UniProt Q8IX90)
Sequence of UniProt Q8IX90 (Q8IX90 whole entry, looked up): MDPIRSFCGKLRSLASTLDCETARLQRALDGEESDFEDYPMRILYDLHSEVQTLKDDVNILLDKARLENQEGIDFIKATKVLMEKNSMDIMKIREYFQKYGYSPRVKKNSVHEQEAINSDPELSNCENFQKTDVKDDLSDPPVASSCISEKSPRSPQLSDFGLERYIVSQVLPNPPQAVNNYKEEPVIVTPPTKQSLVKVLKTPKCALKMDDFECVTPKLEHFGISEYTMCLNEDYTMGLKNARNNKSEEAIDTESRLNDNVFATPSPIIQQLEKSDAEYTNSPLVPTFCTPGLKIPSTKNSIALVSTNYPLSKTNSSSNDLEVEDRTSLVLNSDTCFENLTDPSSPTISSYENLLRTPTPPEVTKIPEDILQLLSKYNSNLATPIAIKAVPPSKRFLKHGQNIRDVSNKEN
inactive: [1] -0.007 | silmitasertib 0 | [2] -0.022 | entospletinib 0.006
active: vorinostat -0.247

SRSF9 (UniProt Q13242)
Sequence of UniProt Q13242 (Q13242 whole entry, looked up): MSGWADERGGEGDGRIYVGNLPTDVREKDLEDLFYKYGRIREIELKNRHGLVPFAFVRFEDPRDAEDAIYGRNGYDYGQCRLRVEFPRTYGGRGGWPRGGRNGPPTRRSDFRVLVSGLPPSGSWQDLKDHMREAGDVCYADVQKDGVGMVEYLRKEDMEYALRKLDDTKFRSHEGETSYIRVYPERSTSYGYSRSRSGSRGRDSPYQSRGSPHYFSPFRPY
inactive: [1] -0.182 | vorinostat -0.113 | silmitasertib 0.069 | [2] -0.035 | entospletinib 0.007

SRPK1 (UniProt Q96SB4)
Sequence of UniProt Q96SB4 (Q96SB4 whole entry, looked up): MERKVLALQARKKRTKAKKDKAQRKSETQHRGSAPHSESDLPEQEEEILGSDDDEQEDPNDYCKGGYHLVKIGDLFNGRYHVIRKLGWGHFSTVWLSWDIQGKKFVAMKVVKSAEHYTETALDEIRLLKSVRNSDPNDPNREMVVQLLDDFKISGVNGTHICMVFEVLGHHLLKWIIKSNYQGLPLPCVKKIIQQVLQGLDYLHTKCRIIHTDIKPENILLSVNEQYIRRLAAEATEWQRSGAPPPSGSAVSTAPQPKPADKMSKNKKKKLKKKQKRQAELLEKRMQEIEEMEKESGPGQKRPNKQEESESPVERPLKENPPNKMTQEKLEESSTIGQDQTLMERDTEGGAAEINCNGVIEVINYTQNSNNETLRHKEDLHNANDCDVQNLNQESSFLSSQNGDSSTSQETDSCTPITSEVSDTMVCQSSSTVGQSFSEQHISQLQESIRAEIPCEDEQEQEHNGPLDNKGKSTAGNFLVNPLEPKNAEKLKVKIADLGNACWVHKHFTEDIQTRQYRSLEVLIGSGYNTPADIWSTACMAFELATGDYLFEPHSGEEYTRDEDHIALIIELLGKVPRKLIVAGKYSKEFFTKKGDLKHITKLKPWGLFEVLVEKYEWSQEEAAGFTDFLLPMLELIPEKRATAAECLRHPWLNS
inactive: [1] -0.043 | vorinostat -0.172 | silmitasertib 0.119 | [2] 0 | entospletinib 0.012

SOX5 (UniProt P35711)
Sequence of UniProt P35711 (P35711 whole entry, looked up): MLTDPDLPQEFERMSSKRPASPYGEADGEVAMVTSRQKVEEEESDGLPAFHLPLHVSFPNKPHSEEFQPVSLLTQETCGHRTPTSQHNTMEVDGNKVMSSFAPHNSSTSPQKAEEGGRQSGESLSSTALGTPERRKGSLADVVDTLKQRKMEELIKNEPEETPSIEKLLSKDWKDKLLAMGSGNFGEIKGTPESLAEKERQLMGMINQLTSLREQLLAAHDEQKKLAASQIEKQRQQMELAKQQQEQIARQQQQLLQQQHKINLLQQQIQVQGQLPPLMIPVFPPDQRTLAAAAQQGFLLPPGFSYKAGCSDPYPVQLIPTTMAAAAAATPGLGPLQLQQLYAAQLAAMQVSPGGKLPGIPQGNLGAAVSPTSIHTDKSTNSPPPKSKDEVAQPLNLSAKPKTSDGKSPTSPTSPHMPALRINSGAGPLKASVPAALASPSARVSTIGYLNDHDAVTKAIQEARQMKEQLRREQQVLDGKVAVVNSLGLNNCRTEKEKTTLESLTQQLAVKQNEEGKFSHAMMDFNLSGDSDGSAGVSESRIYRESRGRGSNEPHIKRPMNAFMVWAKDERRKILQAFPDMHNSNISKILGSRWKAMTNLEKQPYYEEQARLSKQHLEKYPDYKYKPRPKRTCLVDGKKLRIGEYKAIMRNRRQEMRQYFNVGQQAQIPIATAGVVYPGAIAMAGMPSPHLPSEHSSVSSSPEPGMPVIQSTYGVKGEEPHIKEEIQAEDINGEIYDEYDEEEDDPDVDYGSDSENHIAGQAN
inactive: [1] -0.036 | vorinostat -0.014 | silmitasertib 0.099 | [2] -0.027 | entospletinib -0.083

SPPL2A (UniProt Q8TCT8)
Sequence of UniProt Q8TCT8 (Q8TCT8 whole entry, looked up): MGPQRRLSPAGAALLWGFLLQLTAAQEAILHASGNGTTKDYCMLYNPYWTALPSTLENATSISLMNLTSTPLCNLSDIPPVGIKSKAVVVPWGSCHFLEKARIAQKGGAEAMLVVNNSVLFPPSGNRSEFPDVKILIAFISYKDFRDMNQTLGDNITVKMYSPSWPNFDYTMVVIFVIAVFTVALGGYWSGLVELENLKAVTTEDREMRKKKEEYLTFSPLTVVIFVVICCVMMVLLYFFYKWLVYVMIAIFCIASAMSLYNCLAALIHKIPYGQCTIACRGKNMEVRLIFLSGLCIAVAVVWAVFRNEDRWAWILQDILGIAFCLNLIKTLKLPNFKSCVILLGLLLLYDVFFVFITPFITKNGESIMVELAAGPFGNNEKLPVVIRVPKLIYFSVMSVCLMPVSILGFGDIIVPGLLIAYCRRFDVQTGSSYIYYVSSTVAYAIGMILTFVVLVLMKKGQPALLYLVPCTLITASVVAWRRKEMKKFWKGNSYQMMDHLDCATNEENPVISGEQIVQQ
inactive: [1] 0.407 | vorinostat -0.106 | silmitasertib -0.069 | [2] 0.047 | entospletinib 0.141

STIM1 (UniProt Q13586)
Sequence of UniProt Q13586 (Q13586 whole entry, looked up): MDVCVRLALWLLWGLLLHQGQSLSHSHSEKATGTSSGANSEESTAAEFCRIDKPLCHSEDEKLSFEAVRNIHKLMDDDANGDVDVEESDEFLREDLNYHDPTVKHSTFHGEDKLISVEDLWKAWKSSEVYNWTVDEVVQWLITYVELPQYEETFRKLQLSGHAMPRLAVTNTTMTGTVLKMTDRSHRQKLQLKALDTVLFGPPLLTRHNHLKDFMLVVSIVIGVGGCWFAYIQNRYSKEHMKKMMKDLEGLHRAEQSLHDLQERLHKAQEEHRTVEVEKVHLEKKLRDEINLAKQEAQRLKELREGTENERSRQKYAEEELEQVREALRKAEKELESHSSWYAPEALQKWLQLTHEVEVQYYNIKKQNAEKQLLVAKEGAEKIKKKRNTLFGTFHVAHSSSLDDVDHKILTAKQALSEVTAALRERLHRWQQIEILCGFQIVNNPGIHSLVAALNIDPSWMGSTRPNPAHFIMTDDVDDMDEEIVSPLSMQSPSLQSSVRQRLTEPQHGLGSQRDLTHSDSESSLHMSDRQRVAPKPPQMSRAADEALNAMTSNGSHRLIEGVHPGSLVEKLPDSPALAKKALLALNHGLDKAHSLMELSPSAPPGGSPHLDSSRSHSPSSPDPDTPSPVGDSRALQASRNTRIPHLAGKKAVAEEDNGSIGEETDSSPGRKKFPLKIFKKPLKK
inactive: [1] 0.026 | vorinostat 0.126 | silmitasertib -0.01 | [2] 0.018 | entospletinib -0.025

SMIM12 (UniProt Q96EX1)
Sequence of UniProt Q96EX1 (Q96EX1 whole entry, looked up): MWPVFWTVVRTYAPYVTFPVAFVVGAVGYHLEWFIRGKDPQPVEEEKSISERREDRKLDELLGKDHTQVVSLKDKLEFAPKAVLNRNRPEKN
inactive: [1] -0.044 | vorinostat 0.174 | silmitasertib -0.003 | [2] -0.025 | entospletinib -0.058

TARBP1 (UniProt Q13395)
Sequence of UniProt Q13395 (Q13395 whole entry, looked up): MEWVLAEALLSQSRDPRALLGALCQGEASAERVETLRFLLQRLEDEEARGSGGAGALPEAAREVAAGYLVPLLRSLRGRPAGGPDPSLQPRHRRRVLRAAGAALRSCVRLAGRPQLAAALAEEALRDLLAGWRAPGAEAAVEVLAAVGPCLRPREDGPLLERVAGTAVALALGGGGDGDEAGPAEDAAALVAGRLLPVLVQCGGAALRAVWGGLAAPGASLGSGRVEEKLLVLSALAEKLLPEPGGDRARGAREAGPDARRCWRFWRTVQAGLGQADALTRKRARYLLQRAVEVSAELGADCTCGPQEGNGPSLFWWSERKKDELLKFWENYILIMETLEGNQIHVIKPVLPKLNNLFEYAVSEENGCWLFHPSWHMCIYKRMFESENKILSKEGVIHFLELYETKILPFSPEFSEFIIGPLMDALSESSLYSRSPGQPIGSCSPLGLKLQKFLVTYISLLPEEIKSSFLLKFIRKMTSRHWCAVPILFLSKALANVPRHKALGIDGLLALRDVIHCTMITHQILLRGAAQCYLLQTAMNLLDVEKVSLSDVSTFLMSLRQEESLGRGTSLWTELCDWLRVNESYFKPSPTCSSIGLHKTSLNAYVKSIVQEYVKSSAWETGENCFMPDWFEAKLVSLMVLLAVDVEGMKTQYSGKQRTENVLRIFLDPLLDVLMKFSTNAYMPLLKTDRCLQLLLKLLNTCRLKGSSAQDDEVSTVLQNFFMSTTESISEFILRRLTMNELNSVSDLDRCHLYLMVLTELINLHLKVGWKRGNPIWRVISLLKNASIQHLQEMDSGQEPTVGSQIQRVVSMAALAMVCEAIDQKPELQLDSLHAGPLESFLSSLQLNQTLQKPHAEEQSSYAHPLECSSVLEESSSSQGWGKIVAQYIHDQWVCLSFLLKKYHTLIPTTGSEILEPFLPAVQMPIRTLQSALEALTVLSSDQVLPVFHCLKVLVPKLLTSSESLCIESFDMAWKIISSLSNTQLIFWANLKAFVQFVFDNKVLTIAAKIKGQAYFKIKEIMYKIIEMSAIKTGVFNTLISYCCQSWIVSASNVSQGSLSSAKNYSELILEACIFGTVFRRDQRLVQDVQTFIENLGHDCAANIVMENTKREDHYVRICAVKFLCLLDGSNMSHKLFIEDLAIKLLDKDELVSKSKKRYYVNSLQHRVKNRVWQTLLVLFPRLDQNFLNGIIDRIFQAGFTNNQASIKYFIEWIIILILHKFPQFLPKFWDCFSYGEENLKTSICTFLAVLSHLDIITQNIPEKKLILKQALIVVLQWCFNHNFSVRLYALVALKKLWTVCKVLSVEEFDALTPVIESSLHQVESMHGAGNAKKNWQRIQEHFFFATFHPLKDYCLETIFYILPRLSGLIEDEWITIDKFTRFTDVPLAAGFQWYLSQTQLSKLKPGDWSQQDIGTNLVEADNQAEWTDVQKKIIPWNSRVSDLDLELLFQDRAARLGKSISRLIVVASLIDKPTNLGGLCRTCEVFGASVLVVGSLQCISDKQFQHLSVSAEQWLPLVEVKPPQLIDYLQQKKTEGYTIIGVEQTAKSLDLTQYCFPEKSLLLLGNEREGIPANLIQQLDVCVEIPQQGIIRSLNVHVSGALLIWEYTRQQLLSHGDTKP
inactive: [1] -0.151 | silmitasertib 0.097 | [2] 0.017 | entospletinib 0.028
active: vorinostat -0.608
